Data on one molecule can be found in the supplement of paper PMC8728848.

Experiment in all cases: glycan array binding signal (z-score within array); higher = stronger binding
Details in all cases: glycan notation: IUPAC condensed, linker removed

The target of assay [1] is GlcNAc(b1-4)GlcNAc(b1-4)GlcNAc(b1-4)GlcNAc(b1-4)GlcNAc. The method in brief: (§1)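 Negative Z-scores can be read as non-binding. The Z-score is calculated within each array and then averaged across arrays of one protein sequence at different concentrations or buffers and across linkers. Arrays, 3228 in all, were curated from the Consortium for Functional Glycomics database and kept only where the protein sequence was available.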

In assay [2] the target is GlcNAc(b1-6)Gal(b1-4)GlcNAc. An outline of the steps: as §1
Assay [3] deals with Man(a1-2)Man(a1-3)[Man(a1-6)]Man(a1-6)[Man(a1-2)Man(a1-3)]Man(b1-4)GlcNAc(b1-4)GlcNAc. An outline of the steps: as §1
Assay [4] concerns the target Neu5Ac(a2-3)Gal(b1-3)GalNAc(b1-4)[Neu5Ac(a2-8)Neu5Ac(a2-3)]Gal(b1-4)Glc. The method in brief: as §1
The target of assay [5] is Neu5Ac(a2-3)Gal(b1-3)GlcNAc(b1-2)Man(a1-3)[Neu5Ac(a2-3)Gal(b1-3)GlcNAc(b1-2)Man(a1-6)]Man(b1-4)GlcNAc(b1-4)GlcNAc. The method in brief: as §1
Assay [6] has as its target Neu5Ac(a2-3)Gal(b1-4)GlcNAc(b1-2)Man(a1-3)[Neu5Ac(a2-3)Gal(b1-4)GlcNAc(b1-2)Man(a1-6)]Man(b1-4)GlcNAc(b1-4)GlcNAc. The method in brief:
as §1

Assay [7] deals with Neu5Ac(a2-3)Gal(b1-4)GlcNAc(b1-3)Gal(b1-4)[Fuc(a1-3)]GlcNAc. An outline of the steps: as §1
Assay [8] concerns the target Neu5Ac(a2-3)Gal(b1-4)[Fuc(a1-3)]GlcNAc. An outline of the steps:
as §1

Assay [9] concerns the target Neu5Ac(a2-3)Gal(b1-4)[Fuc(a1-3)]GlcNAc(b1-3)Gal. An outline of the steps: as §1
Assay [10] addresses Neu5Ac(a2-6)Gal(b1-4)GlcNAc(b1-2)Man(a1-3)[Neu5Ac(a2-6)Gal(b1-4)GlcNAc(b1-2)Man(a1-6)]Man(b1-4)GlcNAc(b1-4)[Fuc(a1-6)]GlcNAc. The method in brief: as §1
Assay [11] concerns the target Neu5Ac(a2-6)Gal(b1-4)GlcNAc(b1-2)[Neu5Ac(a2-6)Gal(b1-4)GlcNAc(b1-4)]Man(a1-3)[GlcNAc(b1-4)][Neu5Ac(a2-6)Gal(b1-4)GlcNAc(b1-4)Man(a1-6)]Man(b1-4)GlcNAc(b1-4)GlcNAc. An outline of the steps: as §1
The target in assay [12] is Neu5Ac(a2-6)GlcNAc(b1-4)GlcNAc. The method in brief: as §1
The target in assay [13] is Neu5Ac(a2-8)Neu5Ac(a2-3)[GalNAc(b1-4)]Gal(b1-4)Glc. The method in brief:
as §1

Assay [14] has as its target Neu5Ac(a2-8)Neu5Gc(a2-3)Gal(b1-4)GlcNAc. An outline of the steps:
as §1

For assay [15], the target named is Neu5Ac9Ac(a2-6)Gal(b1-4)GlcNAc. An outline of the steps:
as §1

Assay [16] deals with Neu5Gc(a2-3)Gal(b1-4)GlcNAc. The method in brief:
as §1

Assay [17] deals with Neu5Gc(b2-6)Gal(b1-4)GlcNAc. An outline of the steps: as §1

Shown is part of a subset that was picked to be rich in the strongest signals.

B1: SAOUHSC 02783 (Staphylococcus aureus), Q5HD69 (protein)
chain: MIHSKKLTLGICLVLLIILIVGYVIMTKTNGRNAQIKDTFNQTLKLYPTKNLDDFYDKEGFRDQEFKKGDKGTWIVNSEMVIEPKGKDMETRGMVLYINRNTRTTKGYYFISEMTDDSNGRPKDDEKRYPVKMEHNKIIPTKPLPNDKLKKEIENFKFFVQYGNFKDINDYKDGDISYNPNVPSYSAKYQLNNDDYNVQQLRKRYDIPTKQAPKLLLKGDGDLKGSSVGSRSLEFTFVENKEENIYFTDSVQYTPSEDTRYESN
Take B1: the “glycan array binding signal (z-score)” value is -0.476 in [1]; 0.133 in [2]; 0.494 in assay [3]; -0.869 in assay [4]; 6.23 in assay [5]; 0.306 in [6]. Further, the “glycan array binding signal (z-score)” value in assay [7] is -0.998; in assay [8], -1.44; in assay [9], -0.162; in assay [10] it was 2.81; in assay [11], 0.093; in assay [12], 1.36. Also, the “glycan array binding signal (z-score)” value is -0.759 in assay [13]; -1.02 in [14]; 1.65 in assay [15]; 3.09 in assay [16]; -0.76 in assay [17].
